SMILES strings stand for the structures. The whole screen tested about 50,000 compounds, of which about 800 (1.6%) showed an effect of 50% or more. The entries come from a sample that favours strong results as a whole.

Sequence of Bcl-2-like protein 10 (Homo sapiens) (Q9HD36 whole entry, looked up): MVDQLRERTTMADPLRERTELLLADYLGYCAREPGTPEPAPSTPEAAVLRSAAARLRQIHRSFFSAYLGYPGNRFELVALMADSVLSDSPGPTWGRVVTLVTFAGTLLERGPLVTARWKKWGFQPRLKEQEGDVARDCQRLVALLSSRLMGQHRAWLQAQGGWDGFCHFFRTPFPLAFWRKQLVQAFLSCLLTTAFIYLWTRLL

This assay concerns the target Bcl-2-like protein 10 (Homo sapiens) (UniProt Q9HD36). Put plainly: Phenotype converters, Bcl-B/TR3 peptide binding displacement, primary biochemical FP (AID 1240).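 Also: 0% = Bcl-B with tracer peptide and DMSO and 100% = tracer peptide lacking Bcl-B.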 The following applies: GST-Bcl-B / FITC-TR3 peptide fluorescence polarization; stronger effect = higher value; compound at 3.75 mg/L.
Regarding `OC(CNCc1ccccc1)(c1ccccc1)c1ccc(Cl)cc1` (configuration not stated), the displacement was determined as -9.4%.
Under `O=C1NC(=S)N/C1=C/c1cccc(O)c1` stands -6.7%.
Consider `CC(=O)N(Cc1ccc2c(c1)OCO2)C1CC(=O)N(c2cccc(Cl)c2)C1=O` (configuration not stated), for which the displacement is 16%.
Under `Cc1ccccc1-c1cc(C(=O)N2CCOCC2)c2ccccc2n1` stands 4%; under `O=C(Oc1ccc2ccccc2c1)c1cc([N+](=O)[O-])ccc1Cl`, -0.9%; under `O=[N+]([O-])c1ccc(COc2ccccc2/C=N/Nc2nc3ccccc3s2)cc1`, -2.1%.
Under `CCOC(=O)c1csc(NC(=O)c2ccc(C(=O)c3ccccc3)cc2)n1` stands -24.4%; under `COc1ccc(/C=C2/SC(=S)NC2=O)cc1OCc1ccc([N+](=O)[O-])cc1`, 76.9%.
Under `CCOc1ccc(N2C(=O)S/C(=C\c3ccccc3OC)C2=O)cc1` stands 32.7%; under `O=C(NC1CCN(Cc2ccccc2)CC1)c1ccc(F)cc1`, 2.6%.
`O=C(NC(=S)Nc1ccc2c(c1)-c1ccccc1C2)c1ccccc1`: the displacement turned out to be 51.9%.
As to `O=C1NC(=O)N(c2ccccc2F)C(=O)/C1=C/c1ccc(I)o1`, the displacement is 34.5%.
Then `CCc1ccc(NC(=O)CC2Nc3ccccc3NC2=O)cc1` (configuration not stated), with -35.7%.
Under `O=C(Nc1sc2c(c1C(=O)N1CCCCC1)CCCCC2)c1ccc([N+](=O)[O-])cc1` stands -2.1%; under `CC(C)(CN1CCOCC1)NS(=O)(=O)c1ccc(Cl)cc1`, 7.4%; under `O=C1C(C=NCc2ccc3c(c2)OCO3)=C(O)c2ccccc21`, 134%.
Turning to `COC(=O)c1ccccc1-c1ccc(/C=C2/SC(=S)N(c3ccccc3)C2=O)o1`, the displacement came out at 70%.
Under `O=[N+]([O-])c1ccc(N2CCN(S(=O)(=O)c3ccc(Cl)cc3)CC2)c(C(F)(F)F)c1` stands 8.3%.
Then `CCOC(=O)C(=CNc1ccccc1C(C)C)C(=O)OCC`, with -7.2%.
Under `Cn1c(-c2cc3ccc(O)c(CN4CCOCC4)c3oc2=O)nc2ccccc21` stands 19.1%.
Take `CN(C)c1ccc(-c2nc3cc(NC(=O)c4ccccc4Br)ccc3o2)cc1`: the displacement worked out at 1.6%.
For the compound `CC(C)c1ccc(/C=C2/SC(=O)N(c3ccccc3)C2=O)cc1`, the displacement is 1.4%.
Under `CCCCN(CC)c1cnn(-c2ccccc2)c(=O)c1N` stands 10.6%; under `CCN(Cc1ccccc1)S(=O)(=O)c1ccc(NC(C)=O)cc1`, 19.2%; under `C=CCc1cccc2cc(C(=O)Nc3ccc(OCC)cc3)c(=O)oc12`, 53.1%.
Then `O=C(CSc1nc2ccccc2s1)c1ccc2ccccc2c1`, with 11.9%; and `CCOC(=O)c1c(NC=O)sc2c1CCC/C2=N\O`, with 148%; and `O=C(/C=C/c1cccc(C(F)(F)F)c1)Nc1ccccc1[N+](=O)[O-]`, with 7%.
Then `COc1ccccc1NC(=O)N1CCOCC1`, with -6.8%; and `COc1cc(/C=C(\C#N)c2nc3ccccc3[nH]2)c(Br)cc1O`, with -96.8%.
`CC(C)(C)c1csc(N/N=C/c2ccccn2)n1`: the displacement was determined as -6.6%.
As to `O=C1/C(=C\c2ccc(-c3cccc([N+](=O)[O-])c3)o2)SC(=S)N1CCc1ccccc1`, the displacement came out at 114%.
Under `Cc1ccc(C2/C(=C(\O)c3ccccc3)C(=O)C(=O)N2CCCC(=O)O)cc1` (configuration not stated) stands 1.4%; under `CCOc1cc(C=C2C(=O)NC(=O)NC2=O)ccc1OCc1ccccc1`, 33.7%.
Regarding `COc1cc(/C=C2\SC(=S)N(NC(=O)c3ccccc3Br)C2=O)ccc1O`, the displacement was determined as -21.3%.
As to `CC(=O)NCCc1c(C)n(Cc2ccccc2)c2ccccc12`, the displacement is 20.2%.
Then `CCC1=NN2C(=N)/C(=C/c3ccc(-c4ccc([N+](=O)[O-])cc4C)o3)C(=O)N=C2S1`, with 14%; and `O=C1N=c2ccccc2=C1c1sc(Nc2cccc(Cl)c2Cl)nc1O`, with 15.8%.
Under `Cc1cc(NCCCN(C)C)n2c(nc3ccccc32)c1C#N` stands -13.5%; under `O=C1C2C3C=CC(O3)C2C(=O)N1c1ccccc1I` (configuration not stated), 17.8%; under `O=C1/C(=C/c2ccc(Cl)cc2Cl)SC(=S)N1C1CCS(=O)(=O)C1` (configuration not stated), 7.1%.
With `CCOc1ccc(C2=C/C(=C/c3ccc(OC)c(OC)c3)C(=O)O2)cc1`, the displacement was 34.8%.
Under `Oc1c(Cl)cc(Br)cc1/C=N/Nc1nc(N2CCOCC2)nc(N2CCOCC2)n1` stands 9.3%.
Under `O=C(O)c1ccc(-c2ccc(/C=C3/SC(=O)N(c4ccccc4)C3=O)o2)cc1` stands 27.7%; under `C=C(C)CNC(=S)NC1=C(C)N(C)N(c2ccccc2)C1=C`, -10.7%.
Turning to `CC(=O)Nc1ccc(S(=O)(=O)Nc2ccc(C(=O)Nc3nccs3)cc2)cc1`, the displacement was determined as 7.5%.
Then `CCN(CC)CCCCOc1ccc(Cl)cc1C`, with -7.4%; and `CCOC(=O)C1=C(C)N=c2s/c(=C\c3ccc(OC)cc3)c(=O)n2C1c1ccc(Cl)cc1` (configuration not stated), with 18.8%.
Then `O=C(Nc1ccc(-c2nc3ccccc3s2)cc1)c1cc2ccccc2o1`, with -6.9%.
Then `COc1ccc(CC(=O)Nc2ccc(Br)c(C)c2)cc1`, with 7.5%; and `COc1cc(/C=C2/SC(=S)N(CCC(=O)O)C2=O)cc(Br)c1O`, with -13.7%; and `O=C(/C=C/c1ccco1)Nc1nc2ccc(Br)cc2s1`, with 59.2%.
For `Cc1occc1C(=O)N/N=C/c1ccccc1`, the displacement was 4.2%.
Under `COC(=O)CN1C(=O)/C(=C/c2cc(OC)ccc2OC)SC1=S` stands -14.6%; under `COc1ccccc1NC(=O)c1cccc2c(Br)cccc12`, -5.4%.
Then `COc1ccc(N2C(=O)c3ccccc3NC2c2ccc(OC)c(CN3C(=O)c4ccccc4C3=O)c2)cc1` (configuration not stated), with -4.2%.
For the compound `COC(=O)c1c(-c2cc(C)ccc2C)csc1N`, the displacement was -6.2%.
Then `Cc1ccccc1-c1nc2ccccc2c(=O)n1/N=C/c1ccc([N+](=O)[O-])cc1`, with 12.8%.
Under `CC1CCN(C2=NC(=O)/C(=C/c3ccc(N(C)C)cc3)S2)CC1` stands 157%.
As for `Cc1ccc(S(=O)(=O)N/N=C/c2ccc(-c3ccc([N+](=O)[O-])cc3C)o2)cc1`, the displacement is 52.8%.
Then `COc1cc(-c2ccccc2)nc(N)n1`, with -5.4%; and `Cc1cc(C=C2C(=O)NC(=O)NC2=O)c(C)n1-c1ccc(Cl)cc1`, with 106%.
Then `CCCOc1ccccc1/C=C1\N=C(c2ccccc2)OC1=O`, with 64%.
Then `COc1ccc(Br)cc1C(=O)Nc1cccc(-c2nc3cc(C)ccc3o2)c1C`, with 20.2%; and `Cc1ccc(-c2nc(N/N=C/c3ccccc3)c3ccccc3n2)cc1`, with 6.7%.
In the case of `Cc1ccc(/C=C2\N=C(c3ccc(Cl)cc3)OC2=O)cc1`, the displacement came out at 0%.
Then `COc1ccc(C)cc1NC(=O)c1cccnc1`, with 20.4%; and `CCOc1cccc(=O)c2c(C)oc(C)c12`, with 16.8%.
For `COC(=O)CSc1nc(NC(C)=O)nc(C)c1Br`, the displacement is 4.5%.
Under `COC(=O)c1cc(-c2cccs2)nc2ccc(Br)cc12` stands 104%; under `O=C(CSc1nc(-c2ccccc2)c(-c2ccccc2)o1)Nc1nccs1`, 106%.
In the case of `Cn1c(/C=C/c2cn(C)c3ccccc23)nc2ccccc2c1=O`, the displacement came out at 40.9%.
Then `CN1C(=O)NC(=O)/C(=C\c2cc(Cl)c(OCC(=O)O)c(Cl)c2)C1=O`, with -3.5%; and `Cc1ccc(COc2c(Br)cc(/C=C(\C#N)c3nn(-c4ccccc4)c(N)c3C#N)cc2Br)cc1`, with 11.2%; and `O=C(O)CCCCCN1C(=O)C(O)=C(C(=O)/C=C/c2ccccc2)C1c1ccccc1` (configuration not stated), with 4.7%.
Under `COc1cc(C=NN2CCN(Cc3ccc(C)cc3C)CC2)cc(Br)c1O` stands 10.3%; under `O=C1S/C(=C\c2ccc(Br)o2)C(=O)N1c1ccc(Cl)cc1`, 88.9%; under `CCOc1ccc(Nc2cc(=O)n(C)c(=O)n2C)cc1`, -4.6%.
Then `O=[N+]([O-])c1ccc(F)c(NS(=O)(=O)c2cc(Cl)ccc2Cl)c1`, with -1.9%; and `O=C(Cn1cc(/C=C2\NC(=O)NC2=O)c2ccccc21)Nc1ccccc1`, with 7.5%; and `C=CCN1C(=O)/C(=C\c2ccccc2)C(C(=O)OC)=C1C`, with -2.2%.
For the compound `O=C(Nc1ccccc1)c1ccccc1N=Cc1ccc(C=Nc2ccccc2C(=O)Nc2ccccc2)cc1`, the displacement stood at 121%.
Under `Cc1ccc(S(=O)(=O)NN2C(=O)/C(=C/c3ccc(F)cc3)SC2=S)cc1` stands 2%; under `Cc1ccc(-c2[nH]n3c(=O)c4c(nc3c2C)CCC4)cc1`, 60.8%; under `CN1CCN(Cc2c(O)ccc3cc(-c4ccccn4)c(=O)oc23)CC1`, 25.9%.
Then `O=C(Nc1ccncc1)c1cc2c(ccc3ccccc32)oc1=O`, with 9.6%; and `N#Cc1c(N)sc2c1CCN(Cc1ccccc1)C2`, with 3.4%; and `COc1ccc(-n2nc3cc(C)c(NC(=O)c4cc5ccccc5o4)cc3n2)cc1`, with 2.4%.
Under `O=C(Nc1ccc2oc(-c3ccccc3)nc2c1)c1ccc(-c2ccc([N+](=O)[O-])cc2)o1` stands 22.1%; under `CC(=O)C1=C(Nc2ccc(Br)cc2)CC(C)(O)C(C(C)=O)C1c1ccc(C)cc1` (configuration not stated), -4.9%; under `Cc1ccc(C(C)C)c(OCC(=O)Nc2ccc(NC(=O)c3ccccc3Cl)cc2)c1`, -2.1%.
Consider `Cc1ccc(-c2cc(-c3ccncc3)c(C#N)c(N)c2C#N)cc1`, for which the displacement was 21.2%.
Then `O=c1/c(=C/c2cccs2)sc2nc3ccccc3n12`, with 7.2%; and `CCOC(=O)c1c(NC(=O)Cc2ccc(Cl)cc2)sc(C(=O)Nc2ccc(OC)cc2OC)c1C`, with 18.5%.
Under `COc1cc(C(=O)N2CCN(Cc3cccc(C(F)(F)F)c3)CC2)cc(OC)c1OC` stands 3.1%; under `CC(=O)NC1=NC(=O)/C(=C\c2ccc3c(c2)OCO3)S1`, 130%; under `O=C(CSc1nc2ccccc2[nH]1)N/N=C/c1cccc(Cl)c1Cl`, -5.4%.
Then `O=C(CSc1n[nH]c(=O)[nH]c1=O)c1ccc(Cl)cc1`, with -6.1%; and `COc1ccc(N2C(=O)/C(=C/c3ccc(-c4ccccc4[N+](=O)[O-])o3)C(=O)NC2=S)cc1`, with 15.9%.
For the compound `O=C(CCCN1C(=O)/C(=C\c2cccs2)SC1=S)Nc1cccnc1`, the displacement came out at -0.9%.
Then `COc1cc(/C=C(\C#N)c2nc3ccccc3[nH]2)ccc1OCC(=O)O`, with 43.5%; and `COc1cc(/C=C2/SC(=S)N(c3c(C)n(C)n(-c4ccccc4)c3=O)C2=O)c([N+](=O)[O-])cc1OC`, with 61.3%.

The values are drawn from PubChem BioAssay AID1240 (Sanford-Burnham Center for Chemical Genomics, 2008).
